In PubChem BioAssay:
Some of the results follow. A number with no mark means an inactive call. Calls of active or inactive are those of the source.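 Rule for the calls, unless noted: active = mean inhibition of the reporter signal across four replicates at the single tested dose of 50% or more; inactive = the rest.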

Test: HIF-2a reporter inhibitor retest, confirmation, luminescence, 786-0 RCC cells (AID 651580;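 active = mean inhibition across four replicates of at least 40 percent at the single tested concentration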)
Settings: HIF-2a luciferase reporter luminescence, overnight, at 18.8 µM, hits give high values

| Structure (SMILES) | inhibition |
| --- | --- |
| CCC(C)(O)C(=O)OC1C(=O)OC2CC3C(C)=CC(=O)C(O)C3(C)C3C4(O)OCC23C1C(C)C4O (stereo unspecified) | 55.2% (active) |
| COC1C(O)C(C)OC(OC2CCC3(C=O)C(CCC4C3CCC3(C)C(C5=CC(=O)OC5)CCC43O)C2)C1O (stereo unspecified) | 40% |
| CCOC(=O)[C@]12Cc3ccccc3[C@H]1N(C1CCCCC1)C(=O)c1cc(OC)ccc12 | 93.2% (active) |

Test: HIF-1a luciferase reporter signal reduction – MiaPaCa-2 cells, single concentration, counter-screen for HIF-2a inhibitor project, confirmation (AID 651589)
Settings: MiaPaCa-2 HIF-1a luciferase reporter, desferoxamine, overnight; at 18.8 µM; hits give high values

| Structure (SMILES) | inhibition |
| --- | --- |
| CCC(C)(O)C(=O)OC1C(=O)OC2CC3C(C)=CC(=O)C(O)C3(C)C3C4(O)OCC23C1C(C)C4O (stereo unspecified) | 101% (active) |
| COC1C(O)C(C)OC(OC2CCC3(C=O)C(CCC4C3CCC3(C)C(C5=CC(=O)OC5)CCC43O)C2)C1O (stereo unspecified) | 105% (active) |
| CCOC(=O)[C@]12Cc3ccccc3[C@H]1N(C1CCCCC1)C(=O)c1cc(OC)ccc12 | 106% (active) |
